This passage reports growth results from PubChem BioAssay (NCI).

Structures are written as SMILES. The panel holds about 83,000 compounds, 20% with a hit somewhere; the sample as a whole holds those more often.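 Growth was measured after 48 h exposure to one concentration of compound in 96-well plates. Values under 10 count as active.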 Unmarked numbers belong to inactive results. Calls of active or inactive are those of the source.

Assay in all cases: NCI-60 one-dose screen, 48 h (100 = growth as untreated, 0 = no growth, -100 = all killed)
Holding throughout (conditions): 10 µM unless noted

Experiment [1] relates to SK-MEL-2 melanoma.
Experiment [2] deals with EKVX NSCLC.
In experiment [3] the test system is SN12C renal.
Experiment [4] deals with TK-10 renal.
The subject of experiment [5] is ACHN renal.
Experiment [6] deals with CAKI-1 renal.
The test system of experiment [7] is A498 renal.
The test system of experiment [8] is CCRF-CEM leukemia.
Experiment [9] has as its system MOLT-4 leukemia.
In experiment [10] the test system is SR leukemia.
For experiment [11], the system named is RPMI-8226 leukemia.
For experiment [12], the system named is OVCAR-8 ovarian.
Experiment [13] concerns OVCAR-5 ovarian.
Experiment [14] deals with OVCAR-4 ovarian.
Experiment [15] relates to SK-OV-3 ovarian.
The test system of experiment [16] is IGROV1 ovarian.
The subject of experiment [17] is HS 578T breast.
For experiment [18], the system named is NCI/ADR-RES ovarian.
The subject of experiment [19] is UO-31 renal.
The test system of experiment [20] is OVCAR-3 ovarian.

`COc1cnc2c(c1)C(=O)c1c-2n(CCCN2CCNCC2)c(=O)c2cc(Cl)ccc12`: the growth in experiment [1] was 43.9%; in experiment [2], 29%; in [3], 16.5%; in experiment [4] it was 47.5%; in experiment [5], -100% (active); in experiment [6], 33.1%. The growth is 13.6% in experiment [7]; -69.4% (active) in experiment [8]; -54.2% (active) in experiment [9]; -48.7% (active) in experiment [10]; -64.9% (active) in [11]; -58.9% (active) in [12]. For the same compound, the growth in [13] is -96.1% (active); in [14] it was 53.4%; in experiment [15], 14.5%; in experiment [16], 51.4%; in experiment [17] it was 66.3%; in [18], 48.1%.

Turning to `Cc1c(C(=O)CCl)c(=O)n(-c2ccccc2)n1C`, the growth is 71.4% in experiment [1]; 76.8% in experiment [2]; 86% in experiment [3]; 64.2% in experiment [19]; 40.1% in experiment [4]; 47% in experiment [5]. Further, the growth in [6] is 29.8%; in experiment [9], 24.8%; in experiment [10], 20.1%; in [12], 72.3%; in [13] it was 94.5%; in [15] it was 103%. Besides, the growth was 48.6% in experiment [16], 18.4% in experiment [20], 57.5% in experiment [17] and 83.3% in experiment [18].

Take `CCOC(=O)Cc1cc(Br)c(OCc2ccccc2)c(Br)c1`: the growth in [1] is 94.8%; in experiment [2], 90.9%; in experiment [3], 88.9%; in [4], 96.8%; in experiment [5] it was 92%; in experiment [6], 77.2%. Moreover, the growth in [7] was 109%; in experiment [8], 95.4%; in experiment [9] it was 77.2%; in experiment [10], 84.5%; in [12], 95.5%; in experiment [13], 85%. The growth in experiment [14] is 94.5%; in [15], 109%; in experiment [16], 85.6%; in [20], 113%; in experiment [17], 101%; in experiment [18], 102%.

As for `CNC(=O)c1c(NC(=O)c2ccc(C(C)C)cc2)sc2c1CCC(=O)C2`, the growth is -6.19% (active) in experiment [1]; -4.35% (active) in experiment [2]; -10.8% (active) in experiment [3]; -99.6% (active) in experiment [19]; 28.7% in experiment [4]; -90.2% (active) in [5]. Also, the growth in experiment [6] was -9.28% (active); in experiment [8], 1.96% (active); in experiment [10], 2.8% (active); in experiment [11] it was -26.2% (active); in experiment [12], 11%; in experiment [13], -45.9% (active). In addition, the growth in [14] was -74.3% (active); in experiment [15] it was -3.87% (active); in experiment [16] it was -52.7% (active); in experiment [20], -10.8% (active); in experiment [17] it was 19.1%; in experiment [18] it was -7.01% (active).

On to `CC(=O)O[C@H]1CC[C@]2(C)[C@H]3CC=C4[C@@H]5CC(C)(C)CC[C@]5(C(=O)OCC(COC(=O)C(Cl)Cl)(COC(=O)C(Cl)Cl)NC(=O)C(Cl)Cl)CC[C@@]4(C)[C@]3(C)CC[C@H]2C1(C)C`, for which the growth in experiment [1] is 77.7%; in [2], 65%; in experiment [3] it was 71.8%; in experiment [4], 78.1%; in [5], 62.4%; in experiment [6], 63%. Besides, the growth was 93.2% in [7]; 64.8% in experiment [8]; 44.9% in experiment [9]; 60.3% in experiment [10]; 33.5% in experiment [11]; 68.5% in experiment [12]. Moreover, the growth in [13] was 86.1%; in experiment [14], 67.6%; in experiment [15], 86.1%; in experiment [16], 89.5%; in [20], 67%; in experiment [17] it was 83.9%. Besides, the growth in experiment [18] was 78%.

Take `Cc1ccc(Nc2cccc3ccccc23)cc1`: the growth in experiment [1] was 93.3%; in experiment [2], 101%; in experiment [3], 96.6%; in experiment [4], 59.7%; in [5], 84.8%; in [6] it was 63.3%. Moreover, the growth in experiment [7] is 83.3%; in experiment [8], 84.8%; in experiment [9], 77.3%; in experiment [10] it was 62.1%; in experiment [11], 76.5%; in [12] it was 96.2%. Moreover, the growth is 93.2% in [13]; 78.9% in experiment [14]; 101% in experiment [15]; 73.2% in experiment [16]; 89.1% in [20]; 83.4% in experiment [17]. In addition, in experiment [18], the growth is 78.1%.

`O=C(/C=C/c1ccccc1Br)c1cccc(OCCCCOc2cccc(C(=O)/C=C/c3ccccc3Br)c2)c1`: the growth in experiment [1] was 104%; in experiment [2], 102%; in [3], 96.6%; in experiment [4] it was 117%; in experiment [5] it was 98.6%; in [6], 91.9%. Further, the growth in [7] is 108%; in [8], 88.5%; in experiment [9] it was 91.6%; in experiment [10], 31.8%; in experiment [11], -11.7% (active); in experiment [12], 102%. For the same compound, the growth is 105% in [13]; 101% in [14]; 104% in [15]; 92.4% in [16]; 108% in [20]; 102% in experiment [17]. The growth in experiment [18] is 102%.

On to `Cc1csc(N/N=C/c2ccncc2)n1`, for which the growth in experiment [1] is 97.7%; in experiment [2], 90.1%; in [3], 97.8%; in [19] it was 95%; in experiment [4] it was 91%; in experiment [5], 103%. Moreover, the growth in experiment [6] was 99.5%; in experiment [10], 96.6%; in experiment [11], 131%; in experiment [12], 97.7%; in [13], 112%; in experiment [14], 116%. Also, the growth in experiment [15] was 101%; in experiment [16], 105%; in experiment [20], 112%; in experiment [17], 104%; in experiment [18], 107%.
